This note sets out measurements from PubChem BioAssay (EPA / NIEHS).

Records with an inconclusive call do not appear. The source made the active and inactive calls. The calls were made as follows: active = hit-call score of the fitted dose curve at least 0.9, where 1 is the maximum; inconclusive = response in the unintended direction; inactive = score below 0.9.

Chain of human Ephrin type-A Receptor 1 (EphA1), EPHA1 (gene 2041) (P21709 whole entry, looked up): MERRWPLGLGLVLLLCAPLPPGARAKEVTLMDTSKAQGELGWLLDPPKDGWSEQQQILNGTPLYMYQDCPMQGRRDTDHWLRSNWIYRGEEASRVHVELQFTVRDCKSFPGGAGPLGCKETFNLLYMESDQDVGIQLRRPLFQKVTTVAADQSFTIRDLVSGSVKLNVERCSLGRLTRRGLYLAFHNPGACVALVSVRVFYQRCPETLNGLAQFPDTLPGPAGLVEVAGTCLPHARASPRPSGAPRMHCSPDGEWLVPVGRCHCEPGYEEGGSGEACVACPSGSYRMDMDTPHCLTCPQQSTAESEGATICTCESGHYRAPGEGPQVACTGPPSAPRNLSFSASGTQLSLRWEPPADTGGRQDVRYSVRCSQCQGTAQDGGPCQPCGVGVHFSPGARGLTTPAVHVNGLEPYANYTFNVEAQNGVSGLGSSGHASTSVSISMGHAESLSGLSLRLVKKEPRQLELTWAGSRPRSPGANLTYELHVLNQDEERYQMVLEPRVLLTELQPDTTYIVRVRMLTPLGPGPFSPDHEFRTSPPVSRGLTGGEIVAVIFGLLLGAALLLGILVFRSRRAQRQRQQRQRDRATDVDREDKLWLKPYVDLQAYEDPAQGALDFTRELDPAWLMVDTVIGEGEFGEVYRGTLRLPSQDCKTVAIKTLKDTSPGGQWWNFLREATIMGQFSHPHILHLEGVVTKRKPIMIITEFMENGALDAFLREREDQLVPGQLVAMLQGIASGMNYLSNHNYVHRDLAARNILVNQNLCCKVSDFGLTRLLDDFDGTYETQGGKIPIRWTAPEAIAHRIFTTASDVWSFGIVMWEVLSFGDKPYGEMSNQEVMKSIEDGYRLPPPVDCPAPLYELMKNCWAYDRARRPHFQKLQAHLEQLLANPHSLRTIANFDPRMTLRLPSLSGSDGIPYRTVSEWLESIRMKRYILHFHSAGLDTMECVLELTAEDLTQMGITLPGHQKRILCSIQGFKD
Chain of Glycogen synthase kinase-3 beta (Homo sapiens) (P49841 whole entry, looked up): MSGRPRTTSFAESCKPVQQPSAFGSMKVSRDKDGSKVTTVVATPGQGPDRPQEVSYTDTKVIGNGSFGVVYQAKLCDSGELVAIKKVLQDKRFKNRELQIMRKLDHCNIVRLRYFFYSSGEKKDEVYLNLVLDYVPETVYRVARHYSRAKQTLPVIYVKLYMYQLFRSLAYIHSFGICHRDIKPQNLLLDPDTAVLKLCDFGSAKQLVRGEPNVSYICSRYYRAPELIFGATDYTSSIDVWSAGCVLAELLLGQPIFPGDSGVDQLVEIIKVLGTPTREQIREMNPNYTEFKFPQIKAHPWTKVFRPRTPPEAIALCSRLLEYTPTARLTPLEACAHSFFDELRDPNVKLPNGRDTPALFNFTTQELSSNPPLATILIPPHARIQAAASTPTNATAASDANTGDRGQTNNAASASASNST

For one test, the target named is human Esterase Plasma (ES), BCHE (gene 590) (UniProt P06276). The test is described as follows: NVS_ENZ_hES: NovaScreen (NVS) Enzymatic Assay for human Esterase Plasma (ES) (AID 2283157). In outline: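 Primary single-concentration screen at 25 uM in duplicate, then concentration-response to a 50 uM top dose. Human plasma esterase activity detected colorimetrically after 0.25 h incubation, with DMSO as baseline.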
Chain of human Esterase Plasma (ES), BCHE (gene 590) (P06276 whole entry, looked up): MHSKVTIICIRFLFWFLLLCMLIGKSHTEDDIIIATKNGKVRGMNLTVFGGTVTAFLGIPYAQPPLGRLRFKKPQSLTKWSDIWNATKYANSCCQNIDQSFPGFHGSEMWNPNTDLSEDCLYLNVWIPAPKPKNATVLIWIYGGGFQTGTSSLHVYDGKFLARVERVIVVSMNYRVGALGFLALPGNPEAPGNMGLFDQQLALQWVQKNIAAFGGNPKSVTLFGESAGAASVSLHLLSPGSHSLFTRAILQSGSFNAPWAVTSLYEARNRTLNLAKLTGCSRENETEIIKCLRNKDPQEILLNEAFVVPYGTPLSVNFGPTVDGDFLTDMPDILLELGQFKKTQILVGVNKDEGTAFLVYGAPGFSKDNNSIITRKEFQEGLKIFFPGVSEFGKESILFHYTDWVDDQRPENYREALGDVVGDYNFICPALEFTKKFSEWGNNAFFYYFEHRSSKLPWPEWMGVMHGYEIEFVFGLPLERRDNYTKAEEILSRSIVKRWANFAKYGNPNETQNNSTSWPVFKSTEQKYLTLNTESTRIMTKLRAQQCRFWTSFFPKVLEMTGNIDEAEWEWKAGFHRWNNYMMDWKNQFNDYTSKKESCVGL
By AC50 is commonly meant the midpoint of the concentration-response curve, whichever way the signal moves. For the molecule `CCOP(=S)(OCC)Oc1nc(Cl)c(Cl)cc1Cl`, the AC50 is 25 µM (active).
On to `CC(=O)[O][Hg][c]1ccccc1`, for which the call was inactive.
The same measure, in the same setting: the value for `CCOP(=S)(OCC)SCSP(=S)(OCC)OCC` was “inactive”; that for `O=C(O)C(F)(F)C(F)(F)C(F)(F)C(F)(F)C(F)(F)C(F)(F)C(F)(F)C(F)(F)C(F)(F)C(F)(F)F` was “inactive”.
For the molecule `Cn1sc(Cl)cc1=O`, the molecule was classed as inactive.
Turning to `CCC(=O)C(CC(C)N(C)C)(c1ccccc1)c1ccccc1` (configuration not stated), the concentration at half-maximal activity (AC50) was 15.6 µM (active).
Still for that read-out and setting: the value for `COP(=S)(OC)Oc1ccc(S(=O)(=O)N(C)C)cc1` was 20 µM (active).
With `CCN1CCC2(CC1)COc1cc3c(cc12)N(C(=O)c1ccc(-c2ccc(-c4nnc(C)o4)cc2C)cc1)CC3`, the AC50 was 28.3 µM (active).

The next test has as its target human Ephrin type-A Receptor 1 (EphA1), EPHA1 (gene 2041) (UniProt P21709). Kind of test: NVS_ENZ_hEphA1: NovaScreen (NVS) Enzymatic Assay for human Ephrin type-A Receptor 1 (EphA1) (AID 2283158).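 Also: activity is signal loss versus DMSO meaning EphA1 kinase inhibition.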 The procedure, abridged:
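Recombinant kinase, fluorescent substrate, mobility-shift separation, fluorescence read at 1 h. Single-point duplicates at 25 uM; hits (e.g., ≥30% inhibition) run singleton concentration-response, max 50 uM. DMSO = negative control/baseline.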
With `C(=NC1CCCCC1)=NC1CCCCC1`, the result was inactive.
Turning to `Nc1ccc(-c2ccc(N)c(Cl)c2)cc1Cl`, the AC50 is 1.28 µM (active).
Consider `CC(Br)C(=O)O` (configuration not stated), for which the molecule was classed as inactive.
On the same count and under the same terms, then `COc1cccc(C=O)c1`, with “inactive”.
On the same count and under the same terms, then `CCCCCCCCC(=O)NCc1ccc(O)c(OC)c1`, with “inactive”; and `COP(=S)(OC)Oc1c(Cl)cc(C)cc1Cl`, with “inactive”.
On the same count and under the same terms, then `O=[N+]([O-])c1ccc2c3c(cccc13)CC2`, with “inactive”.
For `CCc1ccccc1N`, the call was inactive.
The same measure, in the same setting: then `COc1cc2c(cc1OC)[C@@]13CCN4CC5=CCO[C@H]6CC(=O)N2[C@H]1[C@H]6[C@H]5C[C@H]43`, with “inactive”.
In the case of `NC(=S)Nc1ccccc1`, the AC50 was 41.6 µM (active).
For the molecule `Nc1cccc(Cl)c1`, the molecule was called inactive.
The same measure, in the same setting: the value for `COP(=S)(OC)Oc1cc(Cl)c(Cl)cc1Cl` was “inactive”.

For a further test, the target named is Protein deacetylase HDAC6 (Homo sapiens) (UniProt Q9UBN7). The test is described as follows: NVS_ENZ_hHDAC6: NovaScreen (NVS) Enzymatic Assay for human Histone Deacetylase 6 (HDAC6) (AID 2283164). The protocol: NVS_ENZ_hHDAC6 is a biochemical, single-readout assay that uses extracted gene-proteins in a cell-free assay. Measurements were taken 1 hour after chemical dosing in a 384-well plate.NVS_ENZ_hHDAC6 is one of one assay component(s) measured or calculated from the NVS_ENZ_hHDAC6 assay. It is designed to make measurements of enzyme activity, a form of enzyme reporter, as detected with fluorescence intensity signals by Fluorescence and electrophoretic mobility shift technology.Data from the assay component NVS_ENZ_hHDAC6 was analyzed into 1 assay endpoint. This assay endpoint, NVS_ENZ_hHDAC6, was analyzed in the positive analysis fitting direction relative to DMSO as the negative control and baseline of activity. Using a type of enzyme reporter, loss-of-signal activity can be used to understand changes in the enzymatic activity as they relate to the gene HDAC6. Furthermore, this assay endpoint can be referred to as a primary readout, because this assay has produced multiple assay endpoints where this one serves a enzymatic activity function. To generalize the intended target to other relatable targets, this assay endpoint is annotated to the hydrolase intended target family, where the subfamily is histone deacetylase.
Chain of Protein deacetylase HDAC6 (Homo sapiens) (Q9UBN7 whole entry, looked up): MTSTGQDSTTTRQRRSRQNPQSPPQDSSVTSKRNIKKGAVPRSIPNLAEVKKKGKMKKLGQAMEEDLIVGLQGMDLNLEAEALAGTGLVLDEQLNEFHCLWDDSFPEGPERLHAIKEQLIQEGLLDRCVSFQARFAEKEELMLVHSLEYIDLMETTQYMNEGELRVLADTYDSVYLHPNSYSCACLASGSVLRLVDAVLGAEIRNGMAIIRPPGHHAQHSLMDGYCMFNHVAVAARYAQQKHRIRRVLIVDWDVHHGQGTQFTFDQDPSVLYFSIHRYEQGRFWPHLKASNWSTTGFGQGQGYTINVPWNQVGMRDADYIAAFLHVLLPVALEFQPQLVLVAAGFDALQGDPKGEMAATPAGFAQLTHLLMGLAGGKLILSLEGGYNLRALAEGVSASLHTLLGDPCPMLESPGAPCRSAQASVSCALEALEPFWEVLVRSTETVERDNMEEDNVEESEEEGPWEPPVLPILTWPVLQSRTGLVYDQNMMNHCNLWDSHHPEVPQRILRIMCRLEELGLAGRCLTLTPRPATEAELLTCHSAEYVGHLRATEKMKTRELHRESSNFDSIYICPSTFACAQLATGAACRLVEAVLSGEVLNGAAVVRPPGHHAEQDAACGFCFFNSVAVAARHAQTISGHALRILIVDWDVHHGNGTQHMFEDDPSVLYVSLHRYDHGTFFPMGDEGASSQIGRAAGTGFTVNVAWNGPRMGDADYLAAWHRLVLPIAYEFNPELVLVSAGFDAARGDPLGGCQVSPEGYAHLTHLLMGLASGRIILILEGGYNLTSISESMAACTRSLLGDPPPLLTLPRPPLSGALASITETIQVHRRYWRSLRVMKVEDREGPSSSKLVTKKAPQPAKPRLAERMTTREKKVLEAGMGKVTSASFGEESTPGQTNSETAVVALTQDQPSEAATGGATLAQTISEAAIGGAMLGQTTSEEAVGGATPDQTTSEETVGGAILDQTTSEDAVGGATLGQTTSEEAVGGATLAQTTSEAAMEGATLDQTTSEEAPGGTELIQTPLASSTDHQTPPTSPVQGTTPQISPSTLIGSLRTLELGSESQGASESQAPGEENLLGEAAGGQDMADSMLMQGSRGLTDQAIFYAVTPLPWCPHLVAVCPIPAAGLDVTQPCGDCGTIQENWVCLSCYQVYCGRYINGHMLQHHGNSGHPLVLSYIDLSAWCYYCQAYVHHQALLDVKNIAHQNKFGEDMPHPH
Binding assays used specific radioligands (tritiated, iodinated) with non-radioactive competitive displacement ligands in agonist or antagonist protocols (as indicated) and various reference compounds and inhibitors to titrate specific binding to receptors and transporters. Most enzyme assays (CYPs, kinases, phosphatases, proteases, HDACs) used recombinant protein and specific substrates (fluorescence mostly, some colorimetric and radioactive) and inhibitors, followed by a biochemical separation of substrate and product. All assays for the biochemical HTS were initially run in duplicate at a single concentration (10 uM for CYP450 assays and 25 uM for all others). […]
As to `CC(=O)[O][Hg][c]1ccccc1`, the AC50 was 2.32 µM (active).
`O=C1C2(Cl)C3(Cl)C4(Cl)C(Cl)(Cl)C5(Cl)C3(Cl)C1(Cl)C5(Cl)C24Cl` (configuration not stated): the call was inactive.
On the same count and under the same terms, the value for `C[C@]12CCC(=O)C[C@@H]1CC[C@@H]1[C@@H]2CC[C@]2(C)[C@@H](O)CC[C@@H]12` was “inactive”.

A further test addresses Glycogen synthase kinase-3 beta (Homo sapiens) (UniProt P49841). The test is described as follows: NVS_ENZ_hGSK3b: NovaScreen (NVS) Enzymatic Assay for human Glycogen Synthase Kinase-3 beta (GSK3b) (AID 2283165). In outline: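 Recombinant enzyme with specific fluorescent substrate, 1 h, product separated by electrophoretic mobility shift. Primary duplicate screen at 25 uM; actives (e.g. 30% inhibition) followed in singleton concentration-response to 50 uM. Signal loss fitted versus DMSO.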
As to `CCCCCCCCc1ccc(O)cc1`, the molecule was called inactive.
The same measure, in the same setting: the value for `O=C1C2(Cl)C3(Cl)C4(Cl)C(Cl)(Cl)C5(Cl)C3(Cl)C1(Cl)C5(Cl)C24Cl` (configuration not stated) was “inactive”; that for `Cc1ccccc1N` was “inactive”; that for `CC(C)(OO)c1ccccc1` was “inactive”.
On the same count and under the same terms, the value for `CC(C)(C)CC(C)(C)c1ccc(O)cc1` was “inactive”.
Same read-out and setting: the value for `COc1cc(-c2ccc(N)c(OC)c2)ccc1N` was “inactive”.

For the next test, the target named is Mitogen-activated protein kinase 3 (Homo sapiens) (UniProt P27361). The test is described as follows: NVS_ENZ_hMAPK3: NovaScreen (NVS) Enzymatic Assay for human Mitogen-Activated Protein Kinase 3 (MAPK 3) (AID 2283177). The procedure, abridged: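 Chemicals were first tested in duplicate at 25 uM, with hits re-run as concentration series (max 50 uM). Recombinant enzyme activity, measured 1 h post-dose in a cell-free format, was read by fluorescence/mobility shift relative to DMSO.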
Chain of Mitogen-activated protein kinase 3 (Homo sapiens) (P27361 whole entry, looked up): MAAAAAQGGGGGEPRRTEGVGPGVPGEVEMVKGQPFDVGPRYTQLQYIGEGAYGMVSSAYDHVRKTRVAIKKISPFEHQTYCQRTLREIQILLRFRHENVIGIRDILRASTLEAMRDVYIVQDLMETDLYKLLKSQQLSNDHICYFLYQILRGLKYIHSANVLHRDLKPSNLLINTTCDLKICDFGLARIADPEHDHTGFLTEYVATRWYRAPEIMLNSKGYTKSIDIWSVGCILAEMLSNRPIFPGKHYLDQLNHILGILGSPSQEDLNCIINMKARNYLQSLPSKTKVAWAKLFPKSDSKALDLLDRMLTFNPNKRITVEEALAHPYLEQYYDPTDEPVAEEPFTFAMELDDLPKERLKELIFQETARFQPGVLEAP
With `C[C@@H]1C[C@@H]([C@H](O)CC2CC(=O)NC(=O)C2)C(=O)[C@@H](C)C1`, the result was inactive.
The same measure, in the same setting: the value for `Cn1sc(Cl)cc1=O` was “inactive”.
On to `CC12CC1(C)C(=O)N(c1cc(Cl)cc(Cl)c1)C2=O` (configuration not stated), for which the AC50 is 40.6 µM (active).
